# Laboratory results taken from PubChem BioAssay (EPA / NIEHS).
# “And” between values parts separate entries of the source, which are not always exact repeats. Identical values can stand only once. The source made the active and inactive calls. The calls were made as follows: active = hit-call score of the fitted dose curve at least 0.9, where 1 is the maximum; inactive = score below 0.9.
# Read-out: Interferon-gamma inducible Protein 10 (IP10), CXCL10 (gene 3627)
# Experiment: BSK_hDFCGF_IP10: BioMAP Diversity Plus: hDFCGF Assay for Interferon-gamma inducible Protein 10 (IP10) Biomarker Activity (AID 2283053)
# Conditions: primary human foreskin fibroblasts; actives raise or lower the signal
# Method: BSK_hDFCGF is a cell-based, multiplexed-readout assay that uses foreskin fibroblast, a human skin primary cell, with measurements taken at 24 hours after chemical dosing in a 96-well plate.BSK_hDFCGF_IP10 is an assay component measured in the BSK_hDFCGF assay. It measures IP-10 antibody related to regulation of gene expression using ELISA technology.Data from the assay component BSK_hDFCGF_IP10 was analyzed into 1 assay endpoint. This assay endpoint, BSK_hDFCGF_IP10, was analyzed with bidirectional fitting relative to DMSO as the negative control and baseline of activity. Using a type of binding reporter, gain or loss-of-signal activity can be used to understand changes in the signaling as they relate to the gene CXCL10. Furthermore, this assay endpoint can be referred to as a primary readout, because this assay has produced multiple assay endpoints where this one serves a signaling function. To generalize the intended target to other relatable targets, this assay endpoint is annotated to the cytokine intended target family, where the subfamily is chemotactic factor.
# The levels of cell surface (or secreted, indicated by the prefix "s") biomarker endpoints were measured by ELISA. Overt cytotoxicity to cells in confluent adherent cultures (all systems other than the BT system) was assessed by measuring total protein levels using sulforhodamine B (SRB) staining in parallel cultures at the time of biomarker measurements, indicated as SRB endpoints. For proliferation assays for adherent cell types, individual cell types are cultured at sub-confluence and relative cell numbers quantified by SRB staining at time points optimized for each system (48 h: 3C and CASM3C systems; 72 h: BT and HDF3CGF systems; 96 h: SAg system). SRB was performed by staining cells with 0.1% SRB after fixation with 10% TCA and reading wells at 560 nm.Viability and proliferation of PBMC (T cells) was quantified by Alamar Blue reduction for the SAg and BT systems. For PBMC viability (referred to as PBMC Cytotoxicity within the assay endpoint names), cells were plated (75,000/well in a 96-well plate) and then chemical samples added for 1 h before addition of activators, SEB and TSST-1 (20 ng/mL final concentration each). Cells were incubated for 90 h. Then, Alamar Blue (20 uL/well) (Invitrogen, Cat DAL1100) was added for 6 h, and the plates were read with a fluorescence microplate reader at 546/580 nm (excitation/emission). For PBMC proliferation, cells were plated and activated as above but incubated for only 16 h prior to addition of Alamar Blue. Plates were read after 6 h.
Structure (SMILES),outcome,AC50
CC(C=O)Cc1ccc(C(C)(C)C)cc1 (stereo not given),inactive,
CCCCN(CCCC)C(=O)N(CCCC)CCCC,,11.1 µM (active)
O=C(Nc1ccc2c(O)c(N=Nc3ccc(N=Nc4ccc(S(=O)(=O)O)cc4)cc3)c(S(=O)(=O)O)cc2c1)c1ccccc1,,25.5 µM (active) and 36.2 µM (active)
CN(C)C(=O)Nc1ccc(Oc2ccc(Cl)cc2)cc1,inactive,
CCOC(=O)C(C#N)=C(c1ccccc1)c1ccccc1,inactive,
C=CC(C)(O)CCC=C(C)C (stereo not given),inactive,
COc1ccc(CCN2CCC(Nc3nc4ccccc4n3Cc3ccc(F)cc3)CC2)cc1,inactive,
c1ccc2cc(Nc3ccc(Nc4ccc5ccccc5c4)cc3)ccc2c1,inactive,
CC=Cc1ccc(OCC)c(O)c1,inactive,
CC(CN=Cc1ccccc1O)N=Cc1ccccc1O (stereo not given),inactive,
Clc1cc(Cl)c(-c2c(Cl)c(Cl)cc(Cl)c2Cl)cc1Cl,,16 µM (active)
C[C@@H]1CCN(C(=O)[C@H](CCCN=C(N)N)NS(=O)(=O)c2cccc3c2NC[C@H](C)C3)[C@@H](C(=O)O)C1,inactive,
CCCCCCC(CO)CCCC (stereo not given),,30.6 µM (active) and 32.5 µM (active)
O=CN1CCOCC1,inactive,
CN(C)C(=S)SC(=S)N(C)C,,35.1 µM (active)
c1ccc(Oc2ccccc2)cc1,inactive,
Oc1c(Cl)cc(Cl)c(Cl)c1Cc1c(O)c(Cl)cc(Cl)c1Cl,,2.82 µM (active)
IC(I)I,inactive,
CC(C)(C)CC(C)(C)c1ccc(OCCOCC[N+](C)(C)Cc2ccccc2)cc1,,8.05 µM (active)
CCC(C)c1cc([N+](=O)[O-])cc([N+](=O)[O-])c1OC(=O)OC(C)C (stereo not given),,8.25 µM (active)

Structure (SMILES),outcome,AC50
CSCCC=O,inactive,
CCCCOC(=O)CCCCCCCC(=O)OCCCC,inactive,
CC1(C)CCC[C@]2(C)[C@H]3CCO[C@]3(C)CC[C@@H]12,,36.5 µM (active) and 37.9 µM (active)
CCCCCCCCCCCCCCCC(=O)OC/C=C(C)/C=C/C=C(C)/C=C/C1=C(C)CCCC1(C)C,inactive,
CC(=O)C1(C)CC2=C(CCCC2(C)C)CC1C (stereo not given),,13.8 µM (active)
CN(c1nccc(=O)[nH]1)C1CCN(c2nc3ccccc3n2Cc2ccc(F)cc2)CC1,inactive,
O=C1OC[C@H](Cc2cccc(O)c2)[C@H]1Cc1cccc(O)c1,inactive,
C1=CC2C3C=CC(C3)C2C1 (stereo not given),inactive,
CCCCCC(C=O)=Cc1ccccc1,inactive,
C=C(C)[C@H]1CC=C(C)C(=O)C1,inactive,
CS(=O)(=O)c1ccc(C2=C(c3ccccc3)C(=O)OC2)cc1,inactive,
O=C1c2ccccc2C(=O)c2c(O)ccc(O)c21,inactive,
COc1cc(Cl)c(OC)cc1N,inactive,
COc1ccc(OC)c(N=Nc2c(O)ccc3ccccc23)c1,,3.71 µM (active)
Cc1cc(CCC(=O)OCCOCCOCCOC(=O)CCc2cc(C)c(O)c(C(C)(C)C)c2)cc(C(C)(C)C)c1O,inactive,
CC1(C)C2=CCCC(C)(C)[C@]23CC[C@H]1C3,,34.9 µM (active)
CC(C)(N=C=O)c1cccc(C(C)(C)N=C=O)c1,inactive,
C=C(C)C(=O)OCC(CC)(COC(=O)C(=C)C)COC(=O)C(=C)C,,33.8 µM (active)
O=C1OC2(c3ccccc31)c1ccc(O)c(Br)c1Oc1c2ccc(O)c1Br,,20 µM (active)
C=C(C)C(=O)OCCOCCOCCOCCOC(=O)C(=C)C,inactive,
